The supplement of paper PMC11732987, “Enantioselective OTUD7B fragment discovery through chemoproteomics screening and high-throughput optimisation” (Communications Chemistry, 2025)

Legend:
Experiment in all cases: log2 ratio of Biotin-Ahx-Ub-VS probe labelling (fragment/DMSO); higher = less target engagement (more negative = stronger competition), active = hit call of the paper (q ≤ 0.05, log2 ratio ≤ -1)
Conditions in all cases: compound concentration: 200 uM; treatment time: 3 h
USP34 = USP34 (UniProt Q70CQ2)
In short: (§1)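 HEK293T lysate, 495 µg per sample in Tris/CHAPS/IGEPAL buffer with protease inhibitors, was treated in triplicate with fragment at 200 µM or vehicle for 3 h and then with Biotin-Ahx-Ub-VS at 0.5 µM final for 1 h. Labelled DUBs were NeutrAvidin-enriched, digested with LysC and trypsin, and run by diaPASEF LC-MS/MS. Spectronaut label-free quantities were global-median-normalised, and values are average log2 fragment/vehicle ratios by unpaired t-test on proteins with ≥2 unique peptides.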

USP36 = target: T1, USP36 (UniProt Q9P275)
T1 sequence (whole entry): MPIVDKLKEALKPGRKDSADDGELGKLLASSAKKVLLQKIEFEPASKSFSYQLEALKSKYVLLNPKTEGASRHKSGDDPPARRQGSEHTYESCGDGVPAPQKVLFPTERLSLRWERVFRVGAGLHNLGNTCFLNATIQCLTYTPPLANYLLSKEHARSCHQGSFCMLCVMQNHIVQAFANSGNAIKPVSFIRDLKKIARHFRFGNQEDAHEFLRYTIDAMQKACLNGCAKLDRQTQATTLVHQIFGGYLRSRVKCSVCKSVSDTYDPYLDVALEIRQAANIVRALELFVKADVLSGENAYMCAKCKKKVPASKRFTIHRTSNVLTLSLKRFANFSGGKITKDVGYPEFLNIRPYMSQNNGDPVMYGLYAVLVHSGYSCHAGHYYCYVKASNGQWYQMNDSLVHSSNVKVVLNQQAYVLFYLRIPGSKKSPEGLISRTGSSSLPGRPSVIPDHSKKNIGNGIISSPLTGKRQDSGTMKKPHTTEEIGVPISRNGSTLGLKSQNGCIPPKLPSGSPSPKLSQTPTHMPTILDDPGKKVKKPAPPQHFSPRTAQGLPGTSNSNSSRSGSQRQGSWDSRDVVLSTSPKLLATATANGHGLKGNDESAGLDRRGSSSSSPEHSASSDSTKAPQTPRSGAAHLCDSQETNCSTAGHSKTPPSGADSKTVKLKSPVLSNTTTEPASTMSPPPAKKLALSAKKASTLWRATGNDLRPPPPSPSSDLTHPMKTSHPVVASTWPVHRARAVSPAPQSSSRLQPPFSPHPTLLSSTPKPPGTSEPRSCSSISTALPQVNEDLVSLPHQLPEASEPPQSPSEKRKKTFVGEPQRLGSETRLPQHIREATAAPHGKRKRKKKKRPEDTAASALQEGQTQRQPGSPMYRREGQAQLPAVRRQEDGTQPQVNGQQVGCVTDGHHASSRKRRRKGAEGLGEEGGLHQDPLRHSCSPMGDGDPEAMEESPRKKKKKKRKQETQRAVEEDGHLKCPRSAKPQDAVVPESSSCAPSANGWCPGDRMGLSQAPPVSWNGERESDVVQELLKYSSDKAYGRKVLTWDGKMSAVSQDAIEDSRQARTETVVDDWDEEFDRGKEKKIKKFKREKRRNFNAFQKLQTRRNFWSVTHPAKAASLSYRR
In short: as §1

USP38 = target: T2, USP38 (UniProt Q8NB14)
T2 sequence (whole entry): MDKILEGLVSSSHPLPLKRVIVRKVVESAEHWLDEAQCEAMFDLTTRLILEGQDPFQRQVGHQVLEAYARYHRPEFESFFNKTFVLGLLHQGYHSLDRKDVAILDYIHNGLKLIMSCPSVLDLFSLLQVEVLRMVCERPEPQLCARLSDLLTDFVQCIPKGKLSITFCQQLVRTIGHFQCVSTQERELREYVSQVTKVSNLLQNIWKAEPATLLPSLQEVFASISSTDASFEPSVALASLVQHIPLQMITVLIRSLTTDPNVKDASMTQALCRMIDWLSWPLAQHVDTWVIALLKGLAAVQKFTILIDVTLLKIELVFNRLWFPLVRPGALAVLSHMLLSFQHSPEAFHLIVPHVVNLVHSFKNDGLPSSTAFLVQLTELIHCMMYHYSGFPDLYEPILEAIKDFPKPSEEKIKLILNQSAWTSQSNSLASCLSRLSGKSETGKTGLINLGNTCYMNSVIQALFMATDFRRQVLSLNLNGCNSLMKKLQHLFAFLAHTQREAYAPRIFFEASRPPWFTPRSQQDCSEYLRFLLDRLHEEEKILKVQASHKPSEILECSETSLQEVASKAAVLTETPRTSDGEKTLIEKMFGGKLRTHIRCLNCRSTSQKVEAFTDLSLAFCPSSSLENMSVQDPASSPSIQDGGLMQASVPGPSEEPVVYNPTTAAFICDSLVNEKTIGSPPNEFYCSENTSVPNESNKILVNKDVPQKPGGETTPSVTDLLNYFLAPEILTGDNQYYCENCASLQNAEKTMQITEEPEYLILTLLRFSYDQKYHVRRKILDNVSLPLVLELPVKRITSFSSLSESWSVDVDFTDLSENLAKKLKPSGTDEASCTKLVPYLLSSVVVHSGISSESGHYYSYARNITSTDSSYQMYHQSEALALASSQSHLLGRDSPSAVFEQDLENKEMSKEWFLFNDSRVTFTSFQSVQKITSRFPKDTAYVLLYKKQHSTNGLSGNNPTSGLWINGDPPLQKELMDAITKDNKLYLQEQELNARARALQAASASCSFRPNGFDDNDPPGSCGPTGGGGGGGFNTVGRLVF
In short: as §1

USP39 = target: T3, USP39 (UniProt Q53GS9)
T3 sequence (whole entry): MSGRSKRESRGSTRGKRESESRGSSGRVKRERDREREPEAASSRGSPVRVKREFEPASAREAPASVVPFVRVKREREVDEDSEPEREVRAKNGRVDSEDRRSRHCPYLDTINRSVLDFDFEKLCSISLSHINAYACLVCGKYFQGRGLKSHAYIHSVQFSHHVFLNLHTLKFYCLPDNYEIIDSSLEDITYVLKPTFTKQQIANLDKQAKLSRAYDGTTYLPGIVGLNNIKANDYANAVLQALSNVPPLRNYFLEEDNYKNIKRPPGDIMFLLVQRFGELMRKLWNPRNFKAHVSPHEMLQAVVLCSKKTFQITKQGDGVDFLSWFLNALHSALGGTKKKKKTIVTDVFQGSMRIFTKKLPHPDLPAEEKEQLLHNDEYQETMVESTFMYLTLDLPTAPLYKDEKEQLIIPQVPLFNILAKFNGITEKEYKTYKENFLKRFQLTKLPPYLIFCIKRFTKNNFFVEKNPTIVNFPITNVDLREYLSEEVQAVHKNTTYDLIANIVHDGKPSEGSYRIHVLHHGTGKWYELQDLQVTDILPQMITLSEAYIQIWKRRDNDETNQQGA
In short: as §1

USP4 = target: T4, USP4 (UniProt Q13107)
T4 sequence (whole entry): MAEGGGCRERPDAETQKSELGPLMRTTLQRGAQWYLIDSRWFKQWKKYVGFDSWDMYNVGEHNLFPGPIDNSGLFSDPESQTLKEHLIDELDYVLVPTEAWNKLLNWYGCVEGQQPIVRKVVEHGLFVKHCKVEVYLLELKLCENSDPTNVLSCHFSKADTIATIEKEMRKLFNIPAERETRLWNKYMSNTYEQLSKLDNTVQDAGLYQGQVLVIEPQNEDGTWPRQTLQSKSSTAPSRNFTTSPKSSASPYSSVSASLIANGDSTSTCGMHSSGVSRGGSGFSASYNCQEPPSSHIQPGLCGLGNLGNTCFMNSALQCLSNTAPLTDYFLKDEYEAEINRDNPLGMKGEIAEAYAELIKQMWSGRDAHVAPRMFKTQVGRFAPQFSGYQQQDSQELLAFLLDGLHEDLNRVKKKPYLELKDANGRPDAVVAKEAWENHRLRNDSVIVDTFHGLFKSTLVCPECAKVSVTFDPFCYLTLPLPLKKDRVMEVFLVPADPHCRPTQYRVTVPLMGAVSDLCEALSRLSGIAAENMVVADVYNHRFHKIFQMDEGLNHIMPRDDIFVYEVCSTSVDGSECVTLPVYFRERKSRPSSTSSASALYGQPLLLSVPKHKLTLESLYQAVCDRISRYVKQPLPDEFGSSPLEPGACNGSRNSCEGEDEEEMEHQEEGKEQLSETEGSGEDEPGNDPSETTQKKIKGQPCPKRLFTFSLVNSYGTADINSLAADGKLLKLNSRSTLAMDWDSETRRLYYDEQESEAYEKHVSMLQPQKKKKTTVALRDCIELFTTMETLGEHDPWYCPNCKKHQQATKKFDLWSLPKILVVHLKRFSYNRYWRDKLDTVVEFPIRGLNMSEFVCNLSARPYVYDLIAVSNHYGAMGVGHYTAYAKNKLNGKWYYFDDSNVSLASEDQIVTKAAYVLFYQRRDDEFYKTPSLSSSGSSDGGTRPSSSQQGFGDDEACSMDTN
In short: as §1

Measured: log2 ratio of Biotin-Ahx-Ub-VS probe labelling

USP34, sequence (Q70CQ2 whole entry, the tested form may be a part): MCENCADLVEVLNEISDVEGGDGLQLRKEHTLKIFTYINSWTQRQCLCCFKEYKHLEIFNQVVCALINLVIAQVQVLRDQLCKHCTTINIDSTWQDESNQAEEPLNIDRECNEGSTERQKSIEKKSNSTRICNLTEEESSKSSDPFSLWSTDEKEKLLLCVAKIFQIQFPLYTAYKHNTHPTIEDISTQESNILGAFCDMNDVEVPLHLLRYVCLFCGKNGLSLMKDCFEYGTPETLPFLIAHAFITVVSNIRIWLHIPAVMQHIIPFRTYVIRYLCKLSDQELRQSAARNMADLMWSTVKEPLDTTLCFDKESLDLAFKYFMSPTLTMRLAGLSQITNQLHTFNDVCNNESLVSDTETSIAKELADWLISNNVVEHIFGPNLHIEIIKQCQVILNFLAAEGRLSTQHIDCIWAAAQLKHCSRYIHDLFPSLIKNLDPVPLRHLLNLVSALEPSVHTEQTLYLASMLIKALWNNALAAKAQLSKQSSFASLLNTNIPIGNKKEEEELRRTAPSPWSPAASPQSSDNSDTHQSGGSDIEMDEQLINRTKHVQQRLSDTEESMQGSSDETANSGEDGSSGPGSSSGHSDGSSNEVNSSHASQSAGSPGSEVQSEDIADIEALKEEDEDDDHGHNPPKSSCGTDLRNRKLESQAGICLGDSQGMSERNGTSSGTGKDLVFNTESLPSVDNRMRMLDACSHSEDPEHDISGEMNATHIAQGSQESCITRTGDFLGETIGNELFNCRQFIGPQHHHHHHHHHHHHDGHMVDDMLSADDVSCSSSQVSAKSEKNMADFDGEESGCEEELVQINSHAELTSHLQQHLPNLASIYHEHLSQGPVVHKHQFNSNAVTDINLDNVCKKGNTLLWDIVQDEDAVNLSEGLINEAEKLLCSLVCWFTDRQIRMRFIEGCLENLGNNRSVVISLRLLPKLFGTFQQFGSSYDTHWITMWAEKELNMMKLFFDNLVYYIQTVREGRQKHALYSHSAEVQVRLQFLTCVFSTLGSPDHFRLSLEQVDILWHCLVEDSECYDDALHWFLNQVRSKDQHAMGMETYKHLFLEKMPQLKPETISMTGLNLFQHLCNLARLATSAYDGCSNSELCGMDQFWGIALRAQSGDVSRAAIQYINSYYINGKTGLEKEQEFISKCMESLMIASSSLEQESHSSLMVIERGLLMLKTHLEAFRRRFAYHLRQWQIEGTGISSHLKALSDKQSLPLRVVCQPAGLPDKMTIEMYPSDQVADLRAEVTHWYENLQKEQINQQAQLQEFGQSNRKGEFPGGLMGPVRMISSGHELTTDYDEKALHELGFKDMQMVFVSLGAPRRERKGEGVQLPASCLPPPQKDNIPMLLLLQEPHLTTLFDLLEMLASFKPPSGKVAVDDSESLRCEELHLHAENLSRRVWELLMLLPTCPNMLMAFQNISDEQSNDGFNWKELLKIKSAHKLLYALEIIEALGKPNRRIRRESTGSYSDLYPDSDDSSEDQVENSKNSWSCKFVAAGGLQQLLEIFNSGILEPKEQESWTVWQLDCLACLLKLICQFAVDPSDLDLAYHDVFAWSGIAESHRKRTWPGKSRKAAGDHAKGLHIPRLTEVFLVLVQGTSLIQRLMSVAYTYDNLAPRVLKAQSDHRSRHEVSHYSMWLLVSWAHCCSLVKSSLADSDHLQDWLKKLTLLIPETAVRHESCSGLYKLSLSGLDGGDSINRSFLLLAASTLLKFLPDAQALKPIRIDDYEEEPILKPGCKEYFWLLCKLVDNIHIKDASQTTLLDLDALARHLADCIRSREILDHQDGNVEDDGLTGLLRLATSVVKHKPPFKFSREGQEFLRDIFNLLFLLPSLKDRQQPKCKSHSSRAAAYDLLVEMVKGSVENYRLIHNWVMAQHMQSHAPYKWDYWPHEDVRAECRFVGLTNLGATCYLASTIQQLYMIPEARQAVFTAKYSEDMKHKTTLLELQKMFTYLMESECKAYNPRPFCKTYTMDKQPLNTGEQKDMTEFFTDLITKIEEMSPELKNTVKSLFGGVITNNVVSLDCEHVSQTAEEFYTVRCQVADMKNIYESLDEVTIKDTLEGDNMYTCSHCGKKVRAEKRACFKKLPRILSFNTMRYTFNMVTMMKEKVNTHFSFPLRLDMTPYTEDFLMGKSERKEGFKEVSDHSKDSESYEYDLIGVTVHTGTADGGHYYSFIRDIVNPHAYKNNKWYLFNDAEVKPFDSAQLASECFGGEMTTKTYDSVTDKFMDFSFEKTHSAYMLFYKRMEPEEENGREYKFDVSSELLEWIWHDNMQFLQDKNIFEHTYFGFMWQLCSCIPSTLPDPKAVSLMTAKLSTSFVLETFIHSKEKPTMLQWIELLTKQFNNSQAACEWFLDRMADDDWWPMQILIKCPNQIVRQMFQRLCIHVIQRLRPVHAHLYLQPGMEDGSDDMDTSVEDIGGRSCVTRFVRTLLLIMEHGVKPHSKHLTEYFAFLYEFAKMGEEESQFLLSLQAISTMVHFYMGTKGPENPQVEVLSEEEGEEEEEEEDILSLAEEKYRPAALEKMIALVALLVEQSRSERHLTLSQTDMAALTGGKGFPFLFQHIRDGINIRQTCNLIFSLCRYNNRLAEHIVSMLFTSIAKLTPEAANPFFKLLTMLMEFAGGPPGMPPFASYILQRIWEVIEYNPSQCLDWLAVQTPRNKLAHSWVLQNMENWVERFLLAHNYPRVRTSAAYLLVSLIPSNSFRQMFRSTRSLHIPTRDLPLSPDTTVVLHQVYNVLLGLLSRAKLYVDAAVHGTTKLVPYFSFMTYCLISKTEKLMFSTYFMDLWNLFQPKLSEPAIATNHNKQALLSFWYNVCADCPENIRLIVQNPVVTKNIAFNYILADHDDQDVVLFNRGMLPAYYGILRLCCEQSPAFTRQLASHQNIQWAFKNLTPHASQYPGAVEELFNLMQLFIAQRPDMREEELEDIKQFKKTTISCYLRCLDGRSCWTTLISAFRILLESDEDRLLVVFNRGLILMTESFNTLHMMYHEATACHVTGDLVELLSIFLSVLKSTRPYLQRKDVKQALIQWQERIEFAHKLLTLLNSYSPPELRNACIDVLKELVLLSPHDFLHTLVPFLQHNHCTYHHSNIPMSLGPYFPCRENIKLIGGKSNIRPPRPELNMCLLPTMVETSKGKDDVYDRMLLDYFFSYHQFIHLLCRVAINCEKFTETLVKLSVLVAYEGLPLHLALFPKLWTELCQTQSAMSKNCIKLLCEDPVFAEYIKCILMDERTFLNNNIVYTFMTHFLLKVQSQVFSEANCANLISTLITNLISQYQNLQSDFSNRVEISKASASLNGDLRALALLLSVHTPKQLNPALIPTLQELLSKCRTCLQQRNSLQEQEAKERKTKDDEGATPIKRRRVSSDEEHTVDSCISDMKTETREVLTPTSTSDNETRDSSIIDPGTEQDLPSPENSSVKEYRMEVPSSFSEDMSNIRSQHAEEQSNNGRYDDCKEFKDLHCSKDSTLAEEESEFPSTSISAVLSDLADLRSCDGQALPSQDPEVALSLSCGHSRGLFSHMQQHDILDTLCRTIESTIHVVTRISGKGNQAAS

O=C(CCl)N1CCCCC12CCOCC2
inactive: USP34 -0.284 | USP36 -0.239 | USP38 -0.4 | USP39 -0.243 | USP4 -0.266
